Assay results published in the supplement of paper PMC6555819.

system: VDR:RXRa (NR concentration 270 nM, RXRa partner concentration 90 nM); assay: PBM binding z-score (relative to random genomic background probes); higher = stronger binding; sequences stand for … in GC…GCGATTGACAGCGTAGAATGAAGG
Description: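 Protein-binding microarray (Agilent 4x180K custom design, double-stranded 60-nt probes: 5' GC cap, 34-nt variable region, 24-nt constant primer region; full probe sequence given). Purified or IVT nuclear receptor:RXRα heterodimers (3:1 NR:RXRα, mostly 270:90 nM) or homodimers were incubated for 1 h in PBS with 2% milk and no ligand, then detected with Alexa488 antibodies. Fluorescence from o1-orientation probes (~5 replicates averaged) was converted to z-scores against 500 random hg19 background probes. Variable regions are seed direct-repeat (DR0–DR5) sites, all their single-nucleotide variants and half-site ablations.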

First: CCGAGTAGGTTACGGGGGGGCATTCAGTGCGAAT
Second: AGATTGAGGTTACCAAAGATCAGGGAAACGCTTG
The PBM binding z-score of the first is higher: 5.49 for the first, 1.39 for the second.

Compared with CCGAGTAGCTTACGAGGGGGCATTCAGTGCGAAT, CGAACTAGGTCAGAGGACAGTGAAAGGCGACGTA is lower in PBM binding z-score: 3.41 for the first, 0.161 for the second.

First: ATATGTAGGTTACATCCGGGTCTTTCAGGCTATG
Second: CCGACTGGGGCAAAGGTTACCACACTCAGTACGA
The PBM binding z-score of the first is lower: 1.06 for the first, 1.81 for the second.

Going from CCTACTGGGCCAAGGTCATTGCTCAGTCAAAGCA to AGTCAAAGTTCACTAGGCAACGTAAGATTCAGCT, the PBM binding z-score falls from 3.19 to 3.13.

Going from CAAGCTAGGTCAAGAGGTCAAAGTCCGCTTCCCG to CCTTACGGGTCAGTGACAGGTTATAGCATTTGGA, the PBM binding z-score falls from 5.9 to 2.49.

Going from ATATGTAGGTCATCGGGTCATTCAGTTTGCGCAT to CGTCCAACGTCAAGGTCAGTGAAAGAGACTCGAA, the PBM binding z-score falls from 6.28 to 1.18.

Going from ATATGTAGGTTTGGGTCATTCAGAAAGTAGGGAA to CCGAGTAGGTTACGAGGGGGCATTCAATGCGAAT, the PBM binding z-score rises from 2.04 to 4.88.

Going from CCGAGTAGGTTAAGAGGGGGCATTCAGTGCGAAT to ATATGTAGGTTAGGGTCATGCAGAAAGTAGGGAA, the PBM binding z-score falls from 5.44 to 4.36.

Going from ATATGTAGGTTAGGGTCATCCAGAAAGTAGGGAA to CAATGTAGGTTAAGGGGGTCATTCAGTTTGAAAG, the PBM binding z-score rises from 4.46 to 7.74.

First: CGAACTAGGTTACCAGGACAGTGAAGAGGTTGGA
Second: CTATGTAGGTTAATGGGGTCATTCAGTTTGAAAG
The PBM binding z-score of the first is lower: -0.164 for the first, 7.83 for the second.

First: AGAATGAGGTTACACGTAGATCAGGGAAGAAAGT
Second: CGAACTATGTCAAAGGACAGTGAAAGGCGACGTA
The PBM binding z-score of the first is higher: 1.67 for the first, -0.0394 for the second.

First: CCTAGTTGGTCAGGAGGTCACAAACCGGATATGA
Second: TCGAGTAGGTGACGGGGGCATTCAGGGATGAAGA
The PBM binding z-score of the first is higher: 3.4 for the first, 3.36 for the second.

First: GATACAGGGGCAAGGCCAGAGTACGCGTATTGAT
Second: TCGAGTAGGTTGCGGGGGCATTCAGGGATGAAGA
The PBM binding z-score of the first is lower: 0.153 for the first, 3.33 for the second.

Compared with CCGAGTAGGTTTCGAGGGGGCATTCAGTGCGAAT, CTCGAAAGGTCGTGCTCAGGTGAGTATGCCAAAC is lower in PBM binding z-score: 3.65 for the first, 3.25 for the second.

First: CGAACTAGGGCAAAGGACAGTGAAAGGCGACGTA
Second: CCTTACCGGTCAAGGTTATAGCACGGGTGGTACG
The PBM binding z-score of the first is lower: -0.612 for the first, 0.829 for the second.

Going from CCGAGTAGGTTACGATGGGGCATTCAGTGCGAAT to CCTTACGGGTCAGGAGGTTATAGCACGACGAGCG, the PBM binding z-score rises from 0.842 to 3.14.

First: TCGAGTAGCTTACGGGGGCATTCAGGGATGAAGA
Second: CTATTTAGGTTAAGGGGGTCATTCAGTTTGAAAG
The PBM binding z-score of the first is lower: 2.45 for the first, 7.31 for the second.

Going from CGAACTAGGTCAGCAGGACAGTGAAGAGGTTGGA to TGTCAAAGTTCTAAGGTAACGTAAGTATCCACAC, the PBM binding z-score rises from 0.428 to 0.479.

Compared with CGCACTAGGTCATTGACAGGACAGTGAATAGTAA, CTAGGTAGGTTAAGGGGGTCATTCAGTTTGAAAG is higher in PBM binding z-score: 2.36 for the first, 7.24 for the second.

First: CGTCAAAGTTCAACTAATGTAACGTAAAGCACGC
Second: TCGAGTAGGTTACGGGGCCATTCAGGGATGAAGA
The PBM binding z-score of the first is higher: 4.2 for the first, 1.26 for the second.
